From PubChem BioAssay (NCI)
This is part of a sample that, as a whole, favours compounds with a hit. Of some 83,000 tested, about 20% had one in any assay.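 In brief: 96-well plates, 48 h treatment, single concentration, percent growth endpoint.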 Active and inactive are the calls of the source.

tested on: LOX IMVI melanoma; experiment: NCI-60 one-dose screen, 48 h (100 = growth as untreated, 0 = no growth, -100 = all killed); details: 10 µM unless noted
Method: Growth inhibition of the LOX IMVI human tumor cell line is measured as a screen for anti-cancer activity. Cells are grown in 96 well plates and exposed to the test compound for 48 hours. Compounds are tested at a single concentration, which is 10^-5 M for most compounds. The reported endpoint is percent growth (GI% or GIPRCNT), where numbers from 0 - 100% represent growth inhibition, and numbers from -100% - 0 represent cell death. For example, a value of 40 represents 60% growth inhibition. A value of 0 means no net growth occurred over the course of the experiment. A value of -40 indicates 40% of cells at the beginning of the experiment died by the end of the experiment. A value of -100 means all cells are dead at the end of the experiment.
NCI-60 Human Tumor Cell Lines Screen was performed using the standard one-dose NCI protocol, which is described in more detail at https://dtp.cancer.gov/discovery_development/nci-60/default.htm.
Compounds with GIPRCNT values below 10 were considered active. Activity score was based on GIPRCNT using the following formula: […]
Score is 0 for GIPRCNT values of 100 or above, 50 for GIPRCNT values of 0, and 100 for GIPRCNT values of -100.

SMILES | growth
COc1ccc(/C=C(/C(=O)n2cnnn2)c2cc(OC)c(OC)c(OC)c2)cc1 | 37% (inactive)
CN1CCN(c2ccc3nc4c(nc3c2C(F)(F)F)C(=O)c2ncccc2C4=O)CC1 | -50.1% (active)
CCOC(=O)C1=C(C)C(Cl)=N/C1=C\c1[nH]c(Cl)c(C)c1C(=O)OCC | 93.9% (inactive)
COc1ccc(C[n+]2c3ccccc3n3c4ccc(N)cc4ccc32)c(OC)c1OC | 85.2% (inactive)
CCOc1cccc(/C=N/NC(=O)c2cccc(Nc3ccnc(C(F)(F)F)c3)c2)c1O | 11.8% (inactive)
C=C(C)[C@@H]1CCC[C@]2(C(=O)N3CCN(C)CC3)CC[C@]3(C)[C@@H](CC[C@@H]4[C@@]5(C)CC/C(=N\NC(=O)c6ccncc6)C(C)(C)[C@@H]5CC[C@]43C)[C@@H]12 | 89.3% (inactive)
CC(=O)/C(=C/c1ccc([N+](=O)[O-])cc1)C(=O)c1ccccc1 | -28.5% (active)
Cc1cc(Nc2ccc(C(=O)N3CCCC3)cc2)nc(NCCCNc2ccnc3cc(Cl)ccc23)n1 | -67.1% (active)
C#CCOc1cccc(-c2ncnc3cc(NC(=O)C=C)ccc23)c1 | 34.1% (inactive)
CCN(CC)CCN1C(=O)c2c(c(C)c3c(oc4ccc(O)cc43)c2C)C1=O | -94.1% (active)
CC(=O)OC(c1ccccc1)C1CCOC1=O (stereo not given) | 96.7% (inactive)
C=C(CNCCO)[C@@H]1CC[C@]2(CO)CC[C@]3(C)[C@H](CC[C@@H]4[C@@]5(C)CCC(N)C(C)(C)[C@@H]5CC[C@]43C)[C@@H]12 (stereo not given in full) | -67.8% (active)
CN1C(=O)/C(=C/c2ccc(C(=O)Nc3ncc(Cc4cccc(Cl)c4)s3)cc2)SC1=S | 22.7% (inactive)
CN1CCN(C(=O)[C@@]2(C)CC[C@]3(C)CC[C@]4(C)C(=CC[C@@H]5[C@@]6(C)CCC(=O)NC(C)(C)[C@@H]6CC[C@]54C)[C@@H]3C2)CC1 | 8.99% (active)
CC1(C)CC(=O)c2c(nn(-c3ccc(Br)cc3)c2-c2cn(-c3ccccc3)nc2-c2cccnc2)C1 | 85.5% (inactive)
CS(=O)(=O)Nc1cc(-c2ccc3ncc(C#N)c(Nc4ccc(F)c(Cl)c4)c3c2)cnc1Cl | -53.7% (active)
CCN(CC)CCN1C(=O)c2cccc3c(/C=C/CN4C(=O)c5cccc6cccc(c56)C4=O)ccc(c23)C1=O | 96.6% (inactive)
O=C(CCSc1nnc2n(Cc3ccccc3)c(=O)c3c4c(sc3n12)CCCC4)N1CCN(c2ccccc2)CC1 | 100% (inactive)
C[C@]1(O)CC(=O)[C@]2(O)C3=C(C=C[C@]2(O)C1)C(=O)c1c(O)cccc1C3=O | -51.5% (active)
COc1ccc(C(=O)Cn2c(C(=O)c3ccc(OC)cc3)nc3ccccc32)cc1 | 38.8% (inactive)

SMILES | growth
Nc1nc(N)c2c(n1)NC(c1cccc(Nc3ccnc4cc(C(F)(F)F)ccc34)c1)CC(c1ccccc1)=N2 (stereo not given) | 45.6% (inactive)
O=C(C1=Cc2cc3ccccc3n2Cc2cnnn21)c1ccc(O)cc1 | 50.6% (inactive)
CCNC(=O)Oc1ccc(/C(=C(/C)Cc2ccc(OC)cc2)c2ccc(OCCN3CCCCC3)cc2)cc1 | 60.9% (inactive)
CC(C)(C)c1cc(Cl)c(O)c(CNCCO)c1 | 101% (inactive)
COc1ccc(/C=C2\CN(C(=O)C(Cl)Cl)C/C(=C\c3ccc(OC)cc3)C2=O)cc1 | -77.8% (active)
O=C1c2cccc3cccc(c23)C(=O)N1C/C=C/c1ccc2c3c(cccc13)C(=O)N(CCO)C2=O | 87.3% (inactive)
Cc1nnc(-c2ccc3c(c2)nc(/C=C/c2ccccc2)n3C2CCCCC2)o1 | 44.3% (inactive)
CNC(C)[C@H]1CCC2C3CC=C4C(=O)[C@@H](NC(=O)C=C(C)C)CC[C@]4(C)C3CC[C@@]21C (stereo not given in full) | -54% (active)
O=C1Nc2ccccc2C1(c1c[nH]c2ccccc12)c1c[nH]c2ccccc12 | 8.4% (active)
O=C(CN1CCCCCC1)Nc1nc2ccc(NCc3ccc(Cl)cc3)cc2s1 | 96.7% (inactive)
O=C(/C=C(O)/C=C/c1cccc2[nH]ccc12)/C=C/c1cccc2[nH]ccc12 | 63.7% (inactive)
[2H]C([2H])([2H])Oc1ccc(F)cc1/C=C/C(=O)/C=C(O)/C=C/c1cc(F)ccc1OC([2H])([2H])[2H] | 85.1% (inactive)
CCOC(=O)C(=CNc1cnc(Nc2ccc(N3CCOCC3)cc2)nc1Oc1ccc(OC)cc1)C(=O)OCC | 39.3% (inactive)
O=C(CN1CCN(c2cc3c(cc2F)c(=O)c(C(=O)O)cn3C2CC2)CC1)N/N=C/c1ccco1 | 90.8% (inactive)
Cc1ccc(C2CC(c3nc(-c4ccc(Cl)cc4)oc3C)=NN2C(=O)c2ccncc2)cc1 (stereo not given) | 86% (inactive)
COC(=O)c1c2c(c(C)[n+]([O-])c1C)C(=O)C(NCc1cccc(Cl)c1)=CC2=O | 11.7% (inactive)
CSC1=Nc2c(c(C)c(-c3ccccc3)n2CCCC(=O)O)C2=NC(=O)C[C@H](C)N12 | 94.9% (inactive)
COc1ccc(N2CCC(=S)NC2=S)cc1 | 95.3% (inactive)
COc1ccc(C2CC(c3cc(OC)c(OC)c(OC)c3)=NO2)cc1OCCCCOc1cc2c(cc1OC)C(=O)N1CCC[C@H]1C=N2 (stereo not given in full) | -39.7% (active)
O=C(N/N=C\c1ccccc1S(=O)(=O)O)N/N=C/c1ccccc1S(=O)(=O)O | 102% (inactive)
